Source: PubChem BioAssay (NCATS)
Inconclusive results are not listed. Values without a mark were called inactive. Active and inactive are the calls of the source. Calls come from the whole dose curve; as a rule, active = well fitted inhibition curve with a large enough effect; inconclusive = small, poorly fitted or top-dose-only effect; inactive = flat fitted curve, though single readings scatter.

biological target: Glutathione peroxidase 1 (Homo sapiens) (UniProt P07203); experiment: Primary qHTS Assay for Inhibitors of Recombinant Selenoprotein Glutathione Peroxidase 1 (GPX1) (AID 1845191); conditions: recombinant GPX1, GR-coupled NADPH fluorescence, 15 min; series mostly up to 48.8 µM; activity, negative = inhibition: at the top concentration; note: potency is the fitted concentration of half-maximal effect
In short: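 Recombinant GPX1 (10 nM final) was preincubated with compound for 30 min at room temperature, then reacted with 1 mM GSH, 0.5 mM CHP, 0.5 mM NADPH and 100 nM glutathione reductase; NADPH fluorescence (340/450 nm) was read at 0 and 15 min.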
% is set by controls: 0 for no effect and ±100 for the full control effect.
Note: nearly all actives have a fitted effect of over 65% in size.

Chain of Glutathione peroxidase 1 (Homo sapiens) (P07203 whole entry, looked up): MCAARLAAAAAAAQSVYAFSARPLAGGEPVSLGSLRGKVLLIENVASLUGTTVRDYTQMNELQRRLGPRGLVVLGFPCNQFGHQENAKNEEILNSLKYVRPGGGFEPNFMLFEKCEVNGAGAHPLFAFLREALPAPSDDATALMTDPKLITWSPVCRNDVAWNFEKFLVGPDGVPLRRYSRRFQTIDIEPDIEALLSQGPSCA

Row | SMILES | activity, negative = inhibition [%] | outcome | Potency
1 | CCCCCOc1ccccc1/C(=C\SC)n1ccnc1 | -0.238 |  | 
2 | O=C1NC(c2ccccc2)(c2ccccc2)C(=O)N1COP(=O)(O)O | -12.6 |  | 
3 | COc1ccc(-n2nc(CCC(=O)N(C)O)cc2-c2ccc(Cl)cc2)cc1 |  | inactive | 
4 | Cc1nc(C2CCCCC2)c(-c2ccc(S(N)(=O)=O)c(F)c2)o1 |  | inactive | 
5 | CC(C)=CCNc1ncnc2c1ncn2[C@@H]1O[C@H](CO)[C@@H](O)[C@H]1O |  | inactive | 
6 | CC(C)NCCCC1(C(N)=O)c2ccccc2-c2ccccc21 |  | inactive | 
7 | Cc1c(C)c2c(c(C)c1OC(=O)CCC(=O)OCCO)CC[C@@](C)(CCC[C@H](C)CCC[C@H](C)CCCC(C)C)O2 | -17.5 |  | 
8 | Cc1ccc2c(Cl)cc(Cl)c(O)c2n1 | 1.23 |  | 
9 | Cc1ccc(C(=O)Oc2ccc(C(O)CNC(C)(C)C)cc2OC(=O)c2ccc(C)cc2)cc1 (configuration not stated) |  | inactive | 
10 | COC(=O)c1cc(Cl)ccc1NS(=O)(=O)C(F)(F)F | -12.9 |  | 
11 | O=C(Nc1ccc(Cl)cc1)Nc1ccc(Cl)c(C(F)(F)F)c1 | -14.3 |  | 
12 | CCOc1ccc(NS(=O)(=O)c2ccc(N)cc2)nn1 | -18.5 |  | 
13 | Fc1ccc(C(c2ccc(F)cc2)N2CCNCC2)cc1 |  | inactive | 
14 | CN1CCCN(C(c2ccccc2)c2ccc(Cl)cc2)CC1 (configuration not stated) | -17.6 |  | 
15 | CCC[C@H](N[C@@H](C)C(=O)N1[C@H](C(=O)O)C[C@@H]2CCCC[C@@H]21)C(=O)OCC | -9.1 |  | 
16 | Nc1c2ccccc2nc2ccccc12 |  |  | 22.7 µM (active)
17 | CC(=O)O[C@@H]1CC2C3CCc4cc(OC(=O)c5ccccc5)ccc4C3CCC2(C)[C@H]1OC(C)=O (some centres not stated) | 3.36 |  | 
18 | O=C(O)[C@@H](O)[C@H](O)[C@H](O)[C@@H](O)C(=O)O | 1.63 |  | 

Row | SMILES | activity, negative = inhibition [%] | outcome | Potency
19 | CN1C(=O)CC(C)(c2ccccc2)C1=O (configuration not stated) |  | inactive | 
20 | O=C(O)CCC(=O)OC[C@@H](NC(=O)C(Cl)Cl)[C@H](O)c1ccc([N+](=O)[O-])cc1 | -26.1 |  | 
21 | CCO[C@H](Cc1ccc(OCCc2ccc(OS(C)(=O)=O)cc2)cc1)C(=O)O |  | inactive | 
22 | O=C(OCC1(COC(=O)c2cccnc2)CCCC(COC(=O)c2cccnc2)(COC(=O)c2cccnc2)C1O)c1cccnc1 | -20.4 |  | 
23 | CC(=O)CC/C=C(\C)CC/C=C(\C)CC/C=C(\C)CCC=C(C)C | 4.97 |  | 
24 | CO[C@@]1(NC(=O)CSC[C@@H](N)C(=O)O)C(=O)N2C(C(=O)O)=C(CSc3nnnn3C)CS[C@@H]21 |  |  | 22.7 µM (active)
25 | CCOC(=O)NNc1ccc(N(CC)CC(C)O)nn1 (configuration not stated) |  | inactive | 
26 | C[N+](C)(CCOc1ccccc1)Cc1cccs1 |  | inactive | 
27 | Cc1cc2nc3ccc(=[N+](C)C)cc-3sc2cc1N |  |  | 28.6 µM (active)
28 | O=C(C1CCCCC1)N1CC(=O)N2CCCc3ccccc3C2C1 (configuration not stated) | 4.8 |  | 
29 | O=C(O)C(=O)Nc1cccc(-c2nn[nH]n2)c1 |  |  | inactive
30 | Cc1cccc(C)c1NC(=O)c1cc(S(N)(=O)=O)c(Cl)cc1O |  | inactive | 
31 | CCCCCCCCCCCCCCCC[n+]1ccccc1 | -19.2 |  | 
32 | O=C(OCC(COC(=O)c1cccnc1)(COC(=O)c1cccnc1)COC(=O)c1cccnc1)c1cccnc1 | 2.18 |  | 
33 | CN1CC(=O)N2[C@H](c3ccc4c(c3)OCO4)c3[nH]c4ccccc4c3C[C@@H]2C1=O |  |  | inactive
34 | CCC(=O)O[C@H]1[C@H](O[C@@H]2[C@@H](C)[C@H](O[C@H]3C[C@@](C)(OC)[C@@H](O)[C@H](C)O3)[C@@H](C)C(=O)O[C@H](CC)[C@@](C)(O)[C@H](O)[C@@H](C)C(=O)[C@H](C)C[C@@]2(C)O)O[C@H](C)C[C@@H]1N(C)C | 4.86 |  | 
35 | NC(=O)NC1N=C([O][Al])NC1=O (configuration not stated) | -4.68 |  | 
36 | CC(CC(C#N)(c1ccccc1)C(C)C)N(C)C (configuration not stated) | -10.8 |  | 

biological target: Phospholipid hydroperoxide glutathione peroxidase GPX4 (Homo sapiens) (UniProt P36969); experiment: Primary qHTS Assay for Inhibitors of Recombinant Selenoprotein Glutathione Peroxidase 4 (GPX4) (AID 1845192); conditions: recombinant GPX4, GR-coupled NADPH fluorescence, 15 min; series mostly up to 50 µM; activity change, negative = inhibition: at the top concentration
In short: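 GR-coupled readout: 100 nM GR, 1 mM GSH, 0.5 mM NADPH; NADPH fluorescence (ex 340/em 450 nm) read at t=0 and after 15 min RT. GPX4 200 nM, preincubated 30 min with compound; substrate 0.5 mM CHP.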

Chain of Phospholipid hydroperoxide glutathione peroxidase GPX4 (Homo sapiens) (P36969 whole entry, looked up): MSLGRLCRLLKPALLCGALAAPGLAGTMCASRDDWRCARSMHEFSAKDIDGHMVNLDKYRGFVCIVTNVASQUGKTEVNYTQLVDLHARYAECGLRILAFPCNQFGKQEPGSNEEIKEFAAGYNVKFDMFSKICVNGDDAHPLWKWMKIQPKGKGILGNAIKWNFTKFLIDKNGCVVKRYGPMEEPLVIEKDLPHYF

Row | SMILES | activity change, negative = inhibition [%] | outcome
37 | Cc1nc(C2CCCCC2)c(-c2ccc(S(N)(=O)=O)c(F)c2)o1 | 0.0228 | 
38 | Cc1ccc2c(Cl)cc(Cl)c(O)c2n1 |  | inactive
39 | Cc1ccc(C(=O)Oc2ccc(C(O)CNC(C)(C)C)cc2OC(=O)c2ccc(C)cc2)cc1 (configuration not stated) |  | inactive
40 | CCC[C@H](N[C@@H](C)C(=O)N1[C@H](C(=O)O)C[C@@H]2CCCC[C@@H]21)C(=O)OCC | -10.2 | 
41 | CC(=O)O[C@@H]1CC2C3CCc4cc(OC(=O)c5ccccc5)ccc4C3CCC2(C)[C@H]1OC(C)=O (some centres not stated) |  | inactive
42 | O=C(O)[C@@H](O)[C@H](O)[C@H](O)[C@@H](O)C(=O)O |  | inactive
43 | CCOC(=O)NNc1ccc(N(CC)CC(C)O)nn1 (configuration not stated) |  | inactive
44 | CCCCCCCCCCCCCCCC[n+]1ccccc1 | -18.6 | 
45 | O=C(OCC(COC(=O)c1cccnc1)(COC(=O)c1cccnc1)COC(=O)c1cccnc1)c1cccnc1 | 2.88 | 
46 | CCC(=O)O[C@H]1[C@H](O[C@@H]2[C@@H](C)[C@H](O[C@H]3C[C@@](C)(OC)[C@@H](O)[C@H](C)O3)[C@@H](C)C(=O)O[C@H](CC)[C@@](C)(O)[C@H](O)[C@@H](C)C(=O)[C@H](C)C[C@@]2(C)O)O[C@H](C)C[C@@H]1N(C)C | 3.15 | 
47 | CC(CC(C#N)(c1ccccc1)C(C)C)N(C)C (configuration not stated) | -11.2 | 
